{"source": "paper PMC4336329", "about": "(PLoS ONE, 2015)", "note": "Screen size: about 310,000 compounds; about 14,000 (4.5%) showed an effect of 50% or more. The effect is printed as a negative number. Shown is part of a subset that was picked to be rich in strong results.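 Also: peak tail current of the secondary pulse compared with the same well before compound.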"}
{"target": "human ether-à-go-go-related gene (hERG) potassium channel (human, UniProt Q12809)", "sequence (Q12809 whole entry, looked up)": "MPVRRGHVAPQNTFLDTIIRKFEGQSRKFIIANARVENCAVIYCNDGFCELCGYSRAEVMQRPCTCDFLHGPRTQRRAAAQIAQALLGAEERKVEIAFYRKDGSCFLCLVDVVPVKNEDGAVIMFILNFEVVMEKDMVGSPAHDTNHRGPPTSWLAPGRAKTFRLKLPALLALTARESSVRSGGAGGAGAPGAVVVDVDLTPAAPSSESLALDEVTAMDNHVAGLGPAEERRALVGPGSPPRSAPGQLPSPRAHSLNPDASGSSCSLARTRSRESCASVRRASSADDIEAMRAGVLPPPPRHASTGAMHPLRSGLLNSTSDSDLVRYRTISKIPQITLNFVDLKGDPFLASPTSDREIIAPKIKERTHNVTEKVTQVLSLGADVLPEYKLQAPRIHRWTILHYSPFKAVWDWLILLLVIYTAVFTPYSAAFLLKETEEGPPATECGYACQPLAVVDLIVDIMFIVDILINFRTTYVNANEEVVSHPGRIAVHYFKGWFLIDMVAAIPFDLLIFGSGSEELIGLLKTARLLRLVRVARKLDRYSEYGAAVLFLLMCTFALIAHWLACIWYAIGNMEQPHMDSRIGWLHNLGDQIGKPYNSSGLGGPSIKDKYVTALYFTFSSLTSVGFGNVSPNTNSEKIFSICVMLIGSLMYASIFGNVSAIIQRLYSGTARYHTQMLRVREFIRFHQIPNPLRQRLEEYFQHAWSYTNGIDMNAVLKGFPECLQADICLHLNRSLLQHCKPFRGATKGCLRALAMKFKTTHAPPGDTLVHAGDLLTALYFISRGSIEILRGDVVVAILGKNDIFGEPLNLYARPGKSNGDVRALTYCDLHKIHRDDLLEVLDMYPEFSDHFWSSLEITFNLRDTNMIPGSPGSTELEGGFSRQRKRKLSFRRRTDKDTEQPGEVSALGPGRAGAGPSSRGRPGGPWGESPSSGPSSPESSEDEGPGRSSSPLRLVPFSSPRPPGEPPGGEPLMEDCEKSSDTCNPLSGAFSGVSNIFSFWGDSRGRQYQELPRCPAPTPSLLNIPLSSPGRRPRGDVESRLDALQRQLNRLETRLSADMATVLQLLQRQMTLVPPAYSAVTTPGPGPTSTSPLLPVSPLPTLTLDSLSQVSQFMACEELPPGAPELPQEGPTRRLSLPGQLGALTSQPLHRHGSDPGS", "assay": "primary screen, population patch clamp on CHO cells stably expressing hERG; higher = less effect of the substance", "procedure": "Briefly, Chinese hamster ovary (CHO) cells stably expressing the hERG channel were dislodged from tissue culture flasks and dispensed into PPC plates. […] During the recording, background leak currents were estimated by a 100 ms step to -80 mV from an initial holding potential of -70 mV and subtracted from the subsequent current measurement. The campaign was conducted in two phases using slight differences in recording protocol. In the first phase, the initial voltage pulse used a 100 ms step to -30 mV from a holding potential of -70 mV, a 2 s conditioning step to +25 mV, and a 2 s test step to -30 mV. During the second phase of the screen, the potential during the conditioning step was raised to +45 mV. In both phases of the campaign, a secondary voltage pulse was applied using the same parameters as the second phase initial pulse. The initial and secondary pulses were applied in the absence of compound, and upon application of 1 μM and 10 μM test concentrations. […]", "units": {"hERG current change (%, negative = inhibition) at 10uM": "%"}}
{"smiles": "O=C(Cn1nnc(-c2ccccc2)n1)Nc1cccc(S(=O)(=O)N2CCOCC2)c1", "hERG current change (%, negative = inhibition) at 10uM": -56.2}
{"smiles": "O=C1CC2(CCN(C(=O)c3ccc(Br)cc3)CC2)Oc2ccccc21", "hERG current change (%, negative = inhibition) at 10uM": -73.5}
{"smiles": "Cc1ccc(-n2ncc3c2CC(C)(C)CC3NC(=O)CCc2cnn(C)c2)cc1", "note": "(centres unmarked)", "hERG current change (%, negative = inhibition) at 10uM": -52.6}
{"smiles": "Cc1ccc(C2=NN(S(C)(=O)=O)C(c3ccc4c(c3)OCO4)C2)cc1", "note": "(centres unmarked)", "hERG current change (%, negative = inhibition) at 10uM": -2}
{"smiles": "N#Cc1cc2c(=O)n3ccccc3nc2n(-c2ccc(Cl)cc2)c1=O", "hERG current change (%, negative = inhibition) at 10uM": 5.19}
{"smiles": "COc1ccccc1CNC(=O)C(NC(=O)C1CCCCC1)C(C)C", "note": "(centres unmarked)", "hERG current change (%, negative = inhibition) at 10uM": 1.84}
{"smiles": "COc1ccc(C(=O)NC(Cc2c[nH]c3ccccc23)C(=O)O)cc1", "note": "(centres unmarked)", "hERG current change (%, negative = inhibition) at 10uM": 12.4}
{"smiles": "O=c1[nH]c(O)c(C=Nc2ccccc2Oc2ccccc2)c(=O)[nH]1", "hERG current change (%, negative = inhibition) at 10uM": 15.9}
{"smiles": "O=C(Nc1ccc(Br)cc1)/C(=C/c1cccc([N+](=O)[O-])c1)NC(=O)C1CCCCC1", "hERG current change (%, negative = inhibition) at 10uM": -16}
{"smiles": "CC#CP(=O)(OCC)C(O)(c1ccccc1)C(F)(F)F", "note": "(centres unmarked)", "hERG current change (%, negative = inhibition) at 10uM": -3.29}
{"smiles": "COc1cccc(C(C(=O)NC2CCCC2)N(C(=O)c2ccco2)c2ccc(-n3cnnn3)c(C)c2)c1OC", "note": "(centres unmarked)", "hERG current change (%, negative = inhibition) at 10uM": 8.33}
{"smiles": "c1ccc(-c2nc(N3CCOCC3)c3ccccc3n2)nc1", "hERG current change (%, negative = inhibition) at 10uM": -15.9}
{"smiles": "O=C(O)CSCC(=O)Nc1ccc(C(=O)O)cc1", "hERG current change (%, negative = inhibition) at 10uM": 12.5}
{"smiles": "COc1ccc(C(=O)Nc2ccccc2NC(=O)c2ccco2)c(OC)c1", "hERG current change (%, negative = inhibition) at 10uM": -21.9}
{"smiles": "CC1CCN(S(=O)(=O)c2ccc(Oc3ccc([N+](=O)[O-])cc3)cc2)CC1", "hERG current change (%, negative = inhibition) at 10uM": -21.7}
{"smiles": "CCOC(=O)C1CCN(C(=O)c2sc3ncnc(N4CCC(C)CC4)c3c2C)CC1", "hERG current change (%, negative = inhibition) at 10uM": -73.2}
{"smiles": "CCn1cc(C(=O)O)c(=O)c2cnc(N3CCN(C(=S)Nc4ccc(F)cc4)CC3)nc21", "hERG current change (%, negative = inhibition) at 10uM": 13.3}
{"smiles": "CN(C)CCOc1cc(Cl)cc(Cl)c1", "hERG current change (%, negative = inhibition) at 10uM": 7.27}
{"smiles": "COCCNCC(=O)N1CCCCCC1.O=C(O)C(=O)O", "hERG current change (%, negative = inhibition) at 10uM": -24.6}
{"smiles": "Cc1c(Br)c(C(F)(F)F)nn1CC(=O)NCc1ccccc1", "hERG current change (%, negative = inhibition) at 10uM": 31.8}
{"smiles": "O=C(CSc1nc2ccc([N+](=O)[O-])cc2s1)NC1CCS(=O)(=O)C1", "note": "(centres unmarked)", "hERG current change (%, negative = inhibition) at 10uM": -5.62}
{"smiles": "COc1cccc(CNC(=O)CCC(=O)n2ncc3cc(C)ccc32)c1OC", "hERG current change (%, negative = inhibition) at 10uM": 3.67}
{"smiles": "O=C(NCCN1C(=O)S/C(=C\\c2ccc(Cl)c(Cl)c2)C1=O)C1COc2ccccc2O1", "note": "(centres unmarked)", "hERG current change (%, negative = inhibition) at 10uM": -9.28}
{"smiles": "COc1cc2c(cc1OC)C(C(=O)N1CCN(c3ccccn3)CC1)C(c1cccs1)N(C)C2=O", "note": "(centres unmarked)", "hERG current change (%, negative = inhibition) at 10uM": -38}
{"smiles": "COc1cc(Nc2nc3ccccc3nc2NS(=O)(=O)c2ccc([N+](=O)[O-])cc2)cc(OC)c1OC", "hERG current change (%, negative = inhibition) at 10uM": -30.4}
{"smiles": "CC(C)c1ccc(N(CC(=O)NC(C)(C)C)C(=O)CCC(=O)Nc2nccs2)cc1", "hERG current change (%, negative = inhibition) at 10uM": 2.7}
{"smiles": "COc1ccc(C(=O)NCCNc2ccc([N+](=O)[O-])cc2)cc1", "hERG current change (%, negative = inhibition) at 10uM": -40.9}
{"smiles": "CC(=O)c1ccc(NC(=O)CSc2nnc(-c3ccoc3C)n2Cc2ccccc2)cc1", "hERG current change (%, negative = inhibition) at 10uM": -30.8}
{"smiles": "CSCCCN1CCC(n2nccc2NC(=O)CCCc2ccccc2)CC1", "hERG current change (%, negative = inhibition) at 10uM": -62.5}
{"smiles": "COc1ccc(CCNCC(O)COc2cccc(C(C)=O)c2)cc1OC.O=C(O)C(=O)O", "note": "(centres unmarked)", "hERG current change (%, negative = inhibition) at 10uM": -0.028}
{"smiles": "CCN1CCN(c2oc(COc3ccc(-c4ccccc4)cc3)nc2C#N)CC1", "hERG current change (%, negative = inhibition) at 10uM": -55.8}
{"smiles": "CC(C)NC(=S)N1CCN(C(c2ccccc2)c2ccccc2)CC1", "hERG current change (%, negative = inhibition) at 10uM": -34.7}
{"smiles": "O=C(CCCCn1c(=O)c2ccccc2n(Cc2ccc(F)cc2Cl)c1=O)NCc1ccco1", "hERG current change (%, negative = inhibition) at 10uM": -5.07}
{"smiles": "COc1ccc(N2CCN(C(=O)C3CC(=O)N(c4ccc(C)cc4)C3)CC2)cc1", "note": "(centres unmarked)", "hERG current change (%, negative = inhibition) at 10uM": -35.1}
{"smiles": "CCN(CC)CCNc1nc(-c2ccc(OC)cc2)c(-c2ccc(OC)cc2)s1", "hERG current change (%, negative = inhibition) at 10uM": -52.6}
{"smiles": "CCNC(=O)/C(=C/c1ccc2c(c1)OCO2)NC(=O)c1ccc(Br)cc1", "hERG current change (%, negative = inhibition) at 10uM": -58.3}
{"smiles": "Cc1cc2[nH]c3c(c[n+](C)c4ccccc34)c2cc1C.[I-]", "hERG current change (%, negative = inhibition) at 10uM": -77.8}
{"smiles": "O=C(CCN1CCN(c2ccccc2)CC1)Nc1nccs1", "hERG current change (%, negative = inhibition) at 10uM": -9.77}
{"smiles": "O=C(COc1ccc(F)cc1)N(Cc1ccco1)C1CCS(=O)(=O)C1", "note": "(centres unmarked)", "hERG current change (%, negative = inhibition) at 10uM": -28.4}
{"smiles": "Cc1ccc(CNC(=O)C2CC3Cn4c(nc5ccccc54)C3N2C)o1", "note": "(centres unmarked)", "hERG current change (%, negative = inhibition) at 10uM": -0.36}
{"smiles": "c1ccc(-c2nc(N3CCCCCC3)c3ccccc3n2)nc1", "hERG current change (%, negative = inhibition) at 10uM": -77.5}
{"smiles": "NS(=O)(=O)c1ccc(CCNC(=O)Cn2c(=O)c3cccn3c3cccnc32)cc1", "hERG current change (%, negative = inhibition) at 10uM": 22.3}
{"smiles": "NNC(=O)Cn1c(COc2ccc(Cl)cc2)nc2ccccc21", "hERG current change (%, negative = inhibition) at 10uM": -9.34}
{"smiles": "Cc1sc(NC(=O)Cc2ccc3c(c2)OCO3)nc1-c1ccc2c(c1)CCN2C(=O)c1ccccc1F", "hERG current change (%, negative = inhibition) at 10uM": -0.586}
{"smiles": "COCCC(=O)N1CCCC(CCC(=O)NCc2ccc(F)c(F)c2)C1", "note": "(centres unmarked)", "hERG current change (%, negative = inhibition) at 10uM": 22.8}
{"smiles": "Cc1ccc(CCC(=O)Nc2ncc(Cc3cccc(Cl)c3Cl)s2)o1", "hERG current change (%, negative = inhibition) at 10uM": 51.7}
{"smiles": "COc1cc2c(cc1OC)CN(Cc1cc(OC)c(O)c(OC)c1)CC2", "hERG current change (%, negative = inhibition) at 10uM": -14}
{"smiles": "COc1cc(OC)c2c(C)cc(=O)oc2c1C(CCN1CCOCC1)c1ccc(N(C)C)cc1", "note": "(centres unmarked)", "hERG current change (%, negative = inhibition) at 10uM": -28.5}
{"smiles": "CCC(=O)c1ccc(OCC(=O)N2CCc3cc(OC)c(OC)cc3C2)cc1", "hERG current change (%, negative = inhibition) at 10uM": -33.2}
{"smiles": "CC1CCN(c2nc3ccccc3nc2C(C#N)C(=O)NC2CCCCC2)CC1", "note": "(centres unmarked)", "hERG current change (%, negative = inhibition) at 10uM": 10.1}
{"smiles": "COCCNC(=O)C(c1ccco1)N(C(=O)Cn1nnc2ccccc21)c1cc(C)ccc1C", "note": "(centres unmarked)", "hERG current change (%, negative = inhibition) at 10uM": -4.75}
{"smiles": "CCOC(=O)N1CCN(C(=O)c2ccc(S(=O)(=O)NCc3ccco3)cc2)CC1", "hERG current change (%, negative = inhibition) at 10uM": -2}
{"smiles": "Oc1ccccc1/C=N/NC(=S)NC1CC2CC1C1C=CCC21", "note": "(centres unmarked)", "hERG current change (%, negative = inhibition) at 10uM": 27.3}
